The list is not random: actives were taken first. Their share in the collection is about 21%.
Shiga inhibitor = A qHTS for Small Molecule Inhibitors of Shiga Toxin | AID 2315, 2010 | Vero cells, Shiga toxin protein synthesis inhibition reporter | actives 9.2% (n = 290,000) | inhibition, % at 38.7 µM; in the data active = inhibition mostly above about 28%, no sharp cut-off; inactive = mostly below about 43%; also: 0% is about no effect
Cycloheximide cs = Cycloheximide Counterscreen for Small Molecule Inhibitors of Shiga Toxin; cell reporter, cycloheximide protein synthesis inhibition counterscreen; max response, %; actives 12% (n = 300,000); AID 2314, 2010; in the data active = max response mostly above about 13%, no sharp cut-off; inactive = mostly below about 14%; also: read at 38.3 µM for the half of the compounds with a filed dose; 0% is about no effect
Pf growth 96h = Primary qHTS for delayed death inhibitors of the malarial parasite plastid, 96 hour incubation; P. falciparum luciferase reporter growth, 96 h; Potency, µM (top dose mostly 28.7 µM), without a hit: top-dose activity change, negative = inhibition, usual class: inhibitors; actives 6.9% (n = 320,000); also: potency is read from the fitted curve at half-maximal effect; % is scaled to controls: 0 for no effect and ±100 for the full control effect
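Compounds incubated with erythrocytes infected by luciferase-expressing P. falciparum (2% hematocrit, 0.05% parasitemia final) for 96 hours, 37 C in 5% CO2. Growth inhibition scored as decreased luciferase luminescence.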
Pf growth 48h = Primary qHTS for delayed death inhibitors of the malarial parasite plastid, 48 hour incubation; P. falciparum luciferase growth in erythrocytes, 48 h; Potency, µM (titrated, usually from 28.7 µM), for the others: at the top dose activity change, negative = inhibition, most hits filed as inhibitors; actives 5.9% (n = 310,000); AID 504832, 2011; also: potency is read from the fitted curve at half-maximal effect; % is scaled to controls: 0 for no effect and ±100 for the full control effect
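In quantitative HTS format, infected erythrocytes bearing luciferase-reporter parasites were treated for a single generation at 37 C. Luminescence after adding detection reagent served as the growth measure.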
Numbers without * were called inactive; i = inactive; ? = inconclusive; nt = no result given; ! = not confirmed by another sample; [ ] = remark or other dose. Unless noted, calls follow the shape of the dose curve; as a rule, active = well fitted inhibition curve with a large enough effect; inconclusive = small, poorly fitted or top-dose-only effect, or another doubt; inactive = no such curve, though single readings can be large or run the other way.

SMILES | Shiga inhibitor | Cycloheximide cs | Pf growth 96h | Pf growth 48h
COC(=O)c1ccc(OC(=O)c2ccc(OC)c(OC)c2)c(OC)c1 | -23.1 | -7.8 | 15.3% | -5.7%
COc1ccc2c(c1)c(C(=O)CNc1nc(C)cs1)c(C)n2C | -23.3 | -3.7 | 2.94µM* | ?
COc1ccc(CC(=O)Nc2cccc(-c3nnc(-c4cccc(C)c4)o3)c2)cc1OC | 52.0* | 46.4* | nt | ?
CCCOC(=O)Nc1nnc(CCC)s1 | 39.9 | 12.6 | nt | 59.9%
COC(=O)c1ccc(NC(=O)CN2CCN(CC#N)CC2)cc1 | 2.8 | 1.7 | -28.3% | -13.9%
O=[N+]([O-])c1ccc(-c2[se]c3ccccc3c2I)cc1 | i | 33.4 | nt | nt
CC(C)CNC(=O)c1cnn2c(C(F)(F)F)cc(C(F)(F)F)nc12 | -3.8 | -2.1 | 3.3% | 2.0%
O=C(Nc1nc2ccc(Cl)cc2s1)C1CCCO1 (configuration not stated) | 106.0* | 42.6* | 30.4% | nt
COc1ccccc1C(=O)Nc1ccc2c(c1)nc1n2CCSC1 | 60.3* | 24.0* | 107.4% | 67.9%
CC(OC(=O)/C(C#N)=C/c1ccc(N(C)C)cc1)C(=O)NCc1ccco1 (configuration not stated) | nt | nt | -11.5% | ?
CC1CCCN(C(=O)CNC(=O)c2ccco2)C1 (configuration not stated) | 53.3* | 32.6* | 87.4% | 270.1%
Cn1c(=S)c2[nH]c(SCCN3CCCC3)nc2n(C)c1=O | -22.5 | -7.1 | ? | 11.7µM*
CN(CC(=O)Nc1cccc(F)c1)C(=O)c1ccc(N2CCCCC2)c([N+](=O)[O-])c1 | nt | nt | 10.8% | 2.9%
CCCCCCC(=O)N1CCCC(c2nc(-c3cccc(OC)c3)no2)C1 (configuration not stated) | 14.4 | -1.8 | 31.8% | -6.5%
COCCSc1nnc(NC(=O)c2ccc3c(c2)OCO3)s1 | 17.1 | 12.9 | 50.0% | 31.9%
COC(=O)c1ccc(/C=C/C(=O)c2ccc(OC)c(OC)c2)cc1 | 22.1 | 13.1 | ? | 10.4µM*
COc1ccc(C(=O)NC2CCCCCC2)cc1S(=O)(=O)N1CCCC1 | 7.0 | -2.1 | ? | -24.2%
CC(=O)Nc1ccc(-c2csc(NCCc3ccccc3)n2)cc1 | 89.7 | 21.2* | -13.9% | ?
Oc1ccc(N=Nc2ccc3ccccc3c2)cc1 | nt | 40.3* | 353.8% | 304.9%
Cc1ccc(S(=O)(=O)NCc2ccccc2)cc1C(=O)N1CCCC(C(F)(F)F)C1 (configuration not stated) | nt | nt | -2.9% | ?
O=C(CN1CCC(NC(=O)Nc2ccccc2)CC1)Nc1ccc([N+](=O)[O-])cc1 | -3.4 | -2.8 | 2.0% | ?
CCOC(=O)c1nn(-c2ccc3c(c2)OCO3)cc1O | 107.8* | 42.6* | 63.3% | 99.7%
CS(=O)(=O)N1CCN(c2ccccc2NC(=O)c2ccc3ccccc3c2)CC1 | -1.2 | -4.0 | ? | 11.7µM*
CC(=O)Nc1nc(SCC(=O)Nc2nnc(C)s2)[nH]c(=O)c1NC(=O)c1cccs1 | -14.5 | 11.7 | 15.2% | 8.8%
COC(=O)c1cc(S(=O)(=O)NCC2CCN(Cc3cc(C)ccc3C)CC2)c[nH]1 | -2.5 | -1.9 | 32.8% | 3.5%
SMILES | Shiga inhibitor | Cycloheximide cs | Pf growth 96h | Pf growth 48h
COc1ccc2[nH]c(C(=O)Nc3ccc(C)c(F)c3)cc2c1 | 69.5* | 35.8* | 39.1% | 28.6%
COc1cc(-c2nc(CN3CCN(c4ncccn4)CC3)c(C)o2)ccc1F | 36.1 | 16.9 | -95.3% | -3.1%
O=C(NCc1cccc(C(F)(F)F)c1)N1CCN(S(=O)(=O)c2ccccc2F)CC1 | 1.7 | -3.2 | -10.0% | -12.1%
COC(=O)C1=C(c2ccccc2OCc2ccccc2)C[C@@H]2CC[C@H]1N2C(=O)NCc1ccc(C(F)(F)F)cc1 | nt | nt | ? | 13.1µM*
COc1cccc(NC(=O)c2cccc(C)c2[N+](=O)[O-])c1 | 125.4* | 27.6* | ? | 72.6%
CCOC(=O)CC(=O)CSc1nc2sc(C)cc2c(=O)n1Cc1ccco1 | 13.6 | -4.1 | nt | 4.65µM*
Nc1nccnc1C(=O)OCC(=O)NNC(=O)c1ccccc1 | 22.9 | -1.5 | 1.4% | 13.1%
CC1CCN(CCCNC(=O)c2cc3c(=O)n(C)c4ccccc4c3n2C)CC1 | -9.1 | -5.7 | 7.38µM* | nt
Cc1ccc(C(C)C)c(OCc2nn(CC(=O)c3ccc(OC(F)F)cc3)c3[n+]2CCCCC3)c1 | -4.4 | 8.7 | ? | 1.85µM*
CN1CCN(c2ccc(C(F)(F)F)cc2NC(=O)c2ccco2)CC1 | -12.7 | -3.3 | ? | 22.7%
C#CC[N+](CC)(CC)CC#Cc1cccc(Cl)c1 | -7.3 | -4.3 | ? | 10.4µM*
CC1CCCN(C(=O)CSc2nnc(-c3ccncc3)n2C)C1 (configuration not stated) | 2.1 | 7.4 | 0.0% | 21.6%
Cc1c(C(=O)O)cccc1-n1c(C)cc(/C=N/Nc2ccc([N+](=O)[O-])cn2)c1C | 71.5* | 31.7* | ? | ?
COc1ccc(/C=C2\SC(=S)N(CCC(=O)Nc3ccc(C(=O)O)cc3)C2=O)cc1 | nt | -2.9 | 4.0% | 28.9%
Cc1cc(-c2ccco2)n(CC(=O)O)n1 | -7.7 | 4.9 | 6.57µM* | 24.8%
COc1ccc2c(c1OC)C(=O)OC2Nc1nc(-c2cc3cc([N+](=O)[O-])ccc3oc2=O)cs1 (configuration not stated) | -2.9 | 8.1 | i | 2.5%
COc1cc(-c2nc(CN3CCN(CC(C)C)C(=O)[C@@H]3C)c(C)o2)ccc1F | -18.8 | 0.1 | -29.3% | 9.28µM*
CC(C)(C)c1ccccc1OCCCCN1CCCC1 | -16.4 | -5.9 | nt | nt
COc1ccc(/C=C2/C(=O)N=C3SCCN32)cc1 | 1.0 | -2.3 | ? | nt
COc1ccc(-c2nc3cc(NC(=O)Cc4ccc(OC)c(OC)c4)ccc3o2)cc1 | 34.1* | 24.7* | 4.15µM* | -11.0%
CC(=O)CSc1nnc(Cc2ccc3c(c2)OCO3)o1 | 23.8 | 10.1 | 14.8% | 29.8%
COc1ccc(NC(=O)CN2CCC(n3c(C)nc4cc(F)ccc43)CC2)c(OC)c1 | -18.8 | -4.7 | 3.6% | ?
C=CCN(C(=O)Nc1ccccc1)C1CC(=O)N(c2ccc(OC)cc2)C1=O (configuration not stated) | -3.8 | 4.0 | 11.7µM* | 4.7%
NC(=O)[C@@H]1CCCN1C(=O)C(Cc1cnc[nH]1)NC(=O)C1CCC(=O)N1 (some centres not stated) | 21.8 | -0.7 | nt | nt
COc1cc(C)c(NC(=S)Nc2ccc(C)c(Cl)c2)cc1OC | -6.7 | -0.4 | 37.0% | 14.5%
COc1ccc(S(=O)(=O)N2CCOCC2)cc1NC(=O)c1ccccc1C | 18.1 | -3.1 | -6.0% | -9.5%
O=C(Nc1ccc2c(c1)OCCO2)c1ccco1 | 112.4* | 40.4* | ? | 208.8%
O=C(C1CCCN1S(=O)(=O)c1cccc2nsnc12)N1CCCCCC1 (configuration not stated) | 9.1 | -0.8 | 11.2% | 25.7%
O=C(CN1CC(c2ccccc2)CC1=O)NCc1ccc(F)cc1 (configuration not stated) | -6.3 | -2.6 | 4.15µM* | 20.6%

Source: PubChem (National Center for Advancing Translational Sciences (NCATS))
